Apoferritin bind: qHTS Assay for Identification of Novel General Anesthetics. AID 485281, 2010. actives 0.074% (n = 350,000). apoferritin/1-aminoanthracene competitive binding, fluorescence. Ferritin light chain (Equus caballus), P02791. Potency, µM (top dose mostly 77.5 µM), for the others: at the top dose activity change, negative = displacement, actives largely listed as inhibitors; active = well fitted inhibition curve with a large enough effect; inconclusive = small, poorly fitted or top-dose-only effect; inactive = no such curve, though single readings can be large or run the other way; note: potency is the fitted concentration of half-maximal effect; % is set by controls: 0 for no effect and ±100 for the full control effect; nearly all actives have a fitted effect of over 20% in size
Target sequence (P02791 2-175 limits assumed): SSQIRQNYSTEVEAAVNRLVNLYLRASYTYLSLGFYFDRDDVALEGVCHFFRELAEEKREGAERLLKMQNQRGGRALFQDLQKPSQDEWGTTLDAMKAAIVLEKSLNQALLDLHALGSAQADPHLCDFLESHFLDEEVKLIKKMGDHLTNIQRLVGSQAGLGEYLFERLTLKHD
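Apoferritin-based anesthetic binding model; compound displacement of fluorescent 1-AMA measured as endpoint fluorescence after 10 minutes at room temperature, scaled to free-ligand and complex controls.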
D2 ag-1: HTS Assay for Allosteric Agonists of the Human D2 Dopamine Receptor: Primary Screen for Agonists; D(2) dopamine receptor (Homo sapiens), P14416; HEK293 T-REx D2 cells, calcium flux agonist mode; activation, % at 2 µM; actives 0.53% (n = 340,000);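 active = activation over 3 SD above normal in the single-dose calcium agonist read, cut at about 30% in these data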; note: 0% is about no effect
Target sequence (P14416 whole entry, looked up): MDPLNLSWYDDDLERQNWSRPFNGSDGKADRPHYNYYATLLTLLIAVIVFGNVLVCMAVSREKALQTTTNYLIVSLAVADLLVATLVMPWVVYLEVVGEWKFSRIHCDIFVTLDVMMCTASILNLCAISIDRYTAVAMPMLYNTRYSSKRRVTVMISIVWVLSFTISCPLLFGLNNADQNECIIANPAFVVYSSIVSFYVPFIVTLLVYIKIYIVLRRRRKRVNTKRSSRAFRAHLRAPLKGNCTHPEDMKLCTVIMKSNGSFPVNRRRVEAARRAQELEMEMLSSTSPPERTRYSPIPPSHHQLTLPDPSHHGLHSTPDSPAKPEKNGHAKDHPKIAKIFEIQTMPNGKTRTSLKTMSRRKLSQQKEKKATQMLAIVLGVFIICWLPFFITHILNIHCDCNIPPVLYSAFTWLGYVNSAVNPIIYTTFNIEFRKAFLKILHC
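HEK293 Trex D2 cells, tetracycline-induced, o/n 30 C 5% CO2; no-wash Ca dye, RT 30–90 min; 10-cycle baseline, 23 nl cpd added, kinetic Ca read 180 s; agonist hits = positive Ca response.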
D2 ag-2: Beta-Arrestin HTS for Positive Allosteric Modulators of the Human D2 Dopamine Receptor: Agonists; D(2) dopamine receptor (Homo sapiens), P14416; DiscoveRx PathHunter D2 beta-arrestin, luminescence, 90 min; 100% = 57 uM dopamine signal; actives 0.084% (n = 360,000); activation, % (concentration not given with the values); in the data active = activation above about 40%; inconclusive = between about 15% and that limit
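DiscoveRx PathHunter D2 beta-arrestin cells (2,100/well) attached overnight, then compound-stimulated 90 min at 37 C in HBSS/10 mM HEPES/0.1% Tween-20 buffer; beta-galactosidase complementation read by luminescence after 1 h at ambient temperature. Dopamine 57 uM final (EC100) as control.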
D2 PAM-1: HTS Assay for Positive Allosteric Modulators of the Human D2 Dopamine Receptor: Primary Screen for Potentiators; D(2) dopamine receptor (Homo sapiens), P14416; HEK293 T-REx D2, calcium flux, EC20 dopamine potentiation; potentiation, % at 10 µM; AID 485347, 2010; actives 0.34% (n = 340,000);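 active = potentiation over 3 SD above the plate norm, cut at about 30% in these data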; note: 0% is about no effect
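Using a no-wash calcium dye in inducible, force-coupled HEK293 Trex cells expressing D2, we tracked fluorescence each second for 180 s after compound, then for 180 s after EC20 dopamine to detect augmented signalling.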
D2 antag: HTS Assay for Allosteric Antagonists of the Human D2 Dopamine Receptor: Primary Screen for Antagonists; D(2) dopamine receptor (Homo sapiens), P14416; HEK293 TREx D2 cells, calcium flux, dopamine EC80; inhibition, % at 10 µM; actives 2% (n = 340,000); in the data active = inhibition above about 30%; inactive = below that, where a call was filed; note: 0% is about no effect
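Measurement of antagonist activity uses fluorescent calcium dye in inducible HEK293 T-REx D2 cells: 10 s baseline, compound addition with 180 s read, EC80 dopamine addition with a further 180 s read.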
D2 PAM-2: Beta-Arrestin HTS for Positive Allosteric Modulators of the Human D2 Dopamine Receptor: Potentiators. D(2) dopamine receptor (Homo sapiens), P14416. DiscoveRx D2 beta-arrestin cells, luminescence, 90 min; 100% = 57 uM dopamine signal. actives 0.23% (n = 360,000). potentiation, % (no concentration beside the values). AID 624464, 2012; in the data active = potentiation above about 50%; inconclusive = mostly about 30% to 49%
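PathHunter beta-arrestin assay in DiscoveRx D2 cells. Compounds were added with an EC20 of dopamine (50 nM final) for 90 min at 37 deg C. Luminescence was read 1 h after detection reagent, with 57 uM dopamine as the EC100 control.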
* marks the source's active call; other numbers are inactive results; i = inactive; u = inconclusive; x = no result given; ! = not active in a repeat. An excerpt weighted towards active compounds, which were near 2.5% of everything screened.

SMILES | Apoferritin bind | D2 ag-1 | D2 ag-2 | D2 PAM-1 | D2 antag | D2 PAM-2
O=C(c1ccccc1)c1ccc(Cn2cc(CCCO)nn2)cc1 | -11.9% | -0.5 | -0.7 | 6.1 | 4.7 | -11.7
CS(=O)(=O)c1ccc(C(=O)OC2CCOC2=O)cc1[N+](=O)[O-] (configuration not stated) | -8.0% | -1.7 | -1.9 | -2.4 | 5.9 | -1.0
CCC(=O)c1cn(CC(=O)Nc2c(C)cccc2C)c2ccccc12 | -8.9% | 6.3 | -1.2 | 0.0 | -6.7 | -2.4
Cc1c(C(=O)OC2CCCCC2)sc2nc[nH]c(=O)c12 | u | 0.3 | -1.4 | 30.9* | -1.4 | -7.1
CCOc1ccccc1NC(=O)c1cccc(NC(=O)c2ccco2)c1 | 1.0% | 0.2 | 1.2 | x | -13.0 | -2.5
CC1CC1c1ccc(/C=C(\C#N)C(=O)Nc2ccc(Cl)cc2)o1 (configuration not stated) | 5.1% | -0.4 | -2.5 | -25.1 | 75.7* | -35.4
COc1cccc(-n2ccnc2SCC(=O)Nc2ccccc2)c1 | -22.5% | -0.1 | -3.9 | -22.9 | 50.4* | -32.0
COc1ccc(-c2nc(-c3ccncc3)no2)c(OC)c1 | -1.0% | -0.2 | 1.1 | 14.0 | 57.8* | -14.1
CCOc1cccc2cc(-c3cn4c(n3)sc3ccccc34)c(=O)oc12 | 6.8% | -0.7 | x | 0.0 | x | x
Fc1ccccc1N1CCN(CCCc2ccccc2)CC1 | -1.4% | 7.9 | -2.8 | -19.4 | 74.0* | -9.4
O=C(NCc1ccco1)Nc1ccc(Br)cc1 | -18.9% | 0.6 | -1.1 | 6.4 | -7.5 | -23.2
COc1ccccc1N1CCN(CC(O)COc2c(OC)cccc2OC)CC1 (configuration not stated) | -10.3% | 14.8 | 1.7 | -29.5 | 122.8* | -12.6
CC1=Nc2ccccc2/C1=C\c1sc(Nc2ccc(C)cc2)nc1O | -15.1% | 0.4 | -0.5 | -25.7 | 61.0* | -40.7
CCOC(=O)C1(C)CCN1C(=O)c1ccc(Cl)nc1 (configuration not stated) | x | x | -2.2 | x | x | -5.0
Oc1ccc(C(=S)N2CCCCCC2)cc1 | u | -0.1 | -0.1 | -3.4 | 37.0* | 0.7
Cc1nc2nc[nH]n2c(=O)c1NC(=O)CC12CC3CC(CC(C3)C1)C2 | u | -0.7 | 2.8 | 31.4*! | -3.9 | 1.5
Cc1ccc(/C=C\c2nccc3c2[nH]c2ccccc23)cc1 | 6.3% | -0.5 | -4.4 | -23.5 | 44.3* | -35.7
O=C(CCc1nnc(-c2ccc(-c3ccccc3)cc2)o1)N1CCCCC1 | -16.8% | 1.4 | 6.9 | 16.0 | 62.2* | -5.6
Cn1c(SCc2ccccc2)nnc1-c1c[nH]c2ccccc12 | 1.0% | 0.5 | -3.6 | 6.9 | 35.2* | -8.2
CCOc1ccc(CCNC(=O)c2sc3nc4n(c(=O)c3c2C)CCCC4)cc1OCC | i | 3.8 | x | -6.7 | x | x
COCCNC(=O)c1ccc(CN2CCc3ccccc3C2)cc1 | -10.7% | 2.0 | -0.1 | 1.0 | 7.8 | -21.9
O=C(O)Cc1cn(-c2ccccc2)nc1-c1ccc(Cl)cc1 | -6.1% | -0.7 | 0.7 | 30.9* | -10.4 | -16.2
CC(C)N1CCC2(CC1)Oc1ccc(Br)cc1C1CC(c3cccnc3)=NN12 (configuration not stated) | -8.4% | -0.3 | -4.6 | 8.5 | 11.9 | -18.8
OCC1(Cc2ccccc2)CCCN(Cc2ccc(-c3ccco3)cc2)C1 (configuration not stated) | -9.7% | -1.9 | -5.9 | -20.1 | 54.2* | -28.9
COc1ccc(C(=O)CC(=O)C(=O)Nc2ccccc2OC)cc1 | -11.0% | 0.0 | 2.5 | 4.3 | -3.3 | -10.3
SMILES | Apoferritin bind | D2 ag-1 | D2 ag-2 | D2 PAM-1 | D2 antag | D2 PAM-2
Cc1ccccc1S(=O)(=O)Cc1ccc(C(=O)NCCN(C)Cc2ccccc2)o1 | 6.2% | x | -1.9 | x | x | -35.6
N#Cc1c(-c2ccc(F)cc2)noc1N | -22.8% | 0.8 | u | -0.2 | -4.2 | 96.1*
c1ccc(CCNc2nc(-c3ccccn3)cs2)cc1 | u | 1.4 | -3.2 | 20.1 | -22.1 | -2.4
CCCCN1CC(=O)N2Cc3[nH]c4ccccc4c3C[C@H]2C1=O | -5.8% | 0.3 | 1.8 | -5.0 | 1.8 | -6.7
O=C(Cn1c(=O)oc2ccccc21)Nc1ccc(Br)cc1 | -12.6% | 1.0 | 1.5 | 5.8 | -14.3 | -8.9
COc1ccccc1N1CCN(S(=O)(=O)c2cn(C)c(=O)n(C)c2=O)CC1 | -4.9% | 0.2 | -1.6 | 1.8 | 3.5 | -5.8
Cc1ccc(CCNC(=O)CCS(=O)(=O)c2cc3c(cc2C)NC(=O)CO3)cc1 | -12.2% | 0.1 | 0.3 | 16.4 | 42.6* | -6.4
O=C1C=C(c2ccccc2)OC2(CCCC2)O1 | -9.0% | -0.2 | -2.7 | 38.0* | -1.6 | -3.5
CCOC(=O)N1CCC(NC(=O)c2cc(COc3ccc(F)cc3Cl)on2)CC1 | -7.6% | 0.3 | -4.3 | -3.4 | -17.2 | -7.5
CC(=O)Nc1ccc(C(=O)N2CCCC2)cc1 | -6.5% | -0.2 | -1.2 | 32.2* | 1.4 | -21.7
N/C(Cc1cccc2ccccc12)=N\OC(=O)c1ccccc1F | -9.7% | 3.2 | u | -2.3 | 17.4 | 60.9*
CCOC(=O)c1[nH]c2ccc(F)cc2c1NC(=O)CCN1CCOCC1 | -17.3% | 2.0 | -4.7 | 1.4 | 1.7 | -9.1
C=CCNC(=O)C(C)N1c2cccc3cccc(c23)S1(=O)=O (configuration not stated) | -0.1% | -1.4 | 0.4 | 11.3 | -0.7 | -10.1
CN1CCN(C(=O)c2ccccc2NC(=O)c2ccccc2Br)CC1 | -0.3% | 0.5 | 2.5 | 8.7 | 2.9 | 5.6
Cc1ccc(-c2cnc(-c3ccncc3)o2)cc1 | 80.5% | 0.3 | 1.9 | 6.4 | 32.3* | -5.2
C(=N\Nc1nc2ccccc2s1)/c1cccs1 | -12.7% | 1.1 | 0.6 | -2.9 | 37.5* | 3.2
COC(=O)c1ccccc1NC(=O)NCc1ccc2c(c1)OCO2 | -18.2% | 0.0 | -0.1 | -10.8 | 34.4* | -15.4
CCOC(=O)c1ccc(-c2ccc3[nH]c4ccccc4c(=O)c3c2)cc1F | -2.7% | -0.3 | -2.3 | 8.8 | 30.9* | -0.8

High-throughput results deposited in PubChem BioAssay by National Center for Advancing Translational Sciences (NCATS).
